“And” between values parts separate entries of the source, which are not always exact repeats. Equal values may be shown once.
Experiments:
[1] = test system: HT29 RNF43 G659fs (RNF43 659mut, CRISPR-edited); experiment: cell viability activity relative to DMSO (negative = inhibition); higher = more viable cells (less growth inhibition); conditions: 5 µM; 96 h
Experimental: (§1)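 Broad Repurposing Library primary screen at a single dose of 5 uM. HT29 sg-Ctrl and HT29 RNF43 G659fs CRISPR-edited isogenic cells were seeded at 2500 cells/well in 384-well plates in duplicate and treated for 96 h. Viability was read by CellTiter-Glo and reported as % activity relative to DMSO, with MG132 as the positive control (negative = growth inhibition).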

[2] = test system: HT29 sg-Ctrl (RNF43 wildtype); experiment: as above; conditions: 5 µM; 96 h
Experimental: as §1

O=C(Nc1c[nH]nc1-c1nc2ccc(CN3CCOCC3)cc2[nH]1)NC1CC1
cell viability activity [1]: -72.3% | cell viability activity [2]: -71.2%

C/C(=C\c1csc(C)n1)[C@@H]1C[C@@H]2O[C@]2(C)CCC[C@H](C)[C@H](O)[C@@H](C)C(=O)C(C)(C)[C@@H](O)CC(=O)N1
cell viability activity [1]: -42.8% | cell viability activity [2]: -38.1%

COC(=O)Nc1nc2cc(C(=O)c3cccs3)ccc2[nH]1
cell viability activity [1]: -64.5% | cell viability activity [2]: -78.3%

COc1ccc(N(C)c2nc(C)nc3ccccc23)cc1
cell viability activity [1]: -59.2% | cell viability activity [2]: -68%

Cc1ccc(C(=O)Nc2ccc(Oc3cc4cnn(C)c4cc3-c3cn[nH]c3)c(F)c2)c(=O)n1-c1ccc(F)cc1
cell viability activity [1]: -41.5% | cell viability activity [2]: -29%

Cc1nc2ccccc2n1Cc1ccc(Cl)cc1
cell viability activity [1]: -60.5% | cell viability activity [2]: -39.4%

N#CC1(c2ccc(NC(=O)c3cccnc3NCc3ccncc3)cc2)CCCC1
cell viability activity [1]: -45.5% | cell viability activity [2]: -22.7%

Clc1ccccc1CNCC1CCC(CNCc2ccccc2Cl)CC1 (stereo unspecified)
cell viability activity [1]: -26.3% | cell viability activity [2]: -19.9%

C=CCNC1=C2C[C@@H](C)C[C@H](OC)[C@H](O)[C@@H](C)/C=C(\C)[C@H](OC(N)=O)[C@@H](OC)/C=C\C=C(/C)C(=O)NC(=CC1=O)C2=O
cell viability activity [1]: -90.1% | cell viability activity [2]: -83.4%

CCOc1cc2ncc(C#N)c(Nc3ccc(F)c(Cl)c3)c2cc1NC(=O)/C=C/CN(C)C
cell viability activity [1]: -77.4% | cell viability activity [2]: -78.7%

c1cc(Nc2cc(C3CC3)[nH]n2)nc(Nc2ccc3nc[nH]c3c2)n1
cell viability activity [1]: -29.4% | cell viability activity [2]: -65.9%

NNc1nncc2ccccc12
cell viability activity [1]: -46.5% | cell viability activity [2]: -40.8%

CN(C)Cc1ccc(S(=O)(=O)n2ccc(/C=C/C(=O)NO)c2)cc1
cell viability activity [1]: -72.5% | cell viability activity [2]: -64.6%

CC(=O)N(O)CCCCCNC(=O)CCC(=O)N(O)CCCCCNC(=O)CCC(=O)N(O)CCCCCN
cell viability activity [1]: -56.3% | cell viability activity [2]: -45%

CN1CCN(c2ccc3nc(-c4c(N)c5c(F)cccc5[nH]c4=O)[nH]c3c2)CC1
cell viability activity [1]: -60.6% | cell viability activity [2]: -77.6%

N=C(NCCCCCCNC(=N)NC(=N)Nc1ccc(Cl)cc1)NC(=N)Nc1ccc(Cl)cc1
cell viability activity [1]: -45.1% | cell viability activity [2]: -24.9%

CCCCCCCCCCCC[N+](C)(C)CCOc1ccccc1
cell viability activity [1]: -84.4% | cell viability activity [2]: -91.5%

CC(=O)O[C@H]1C(=O)[C@@]2(C)[C@H]([C@H](OC(=O)c3ccccc3)[C@]3(O)C[C@H](OC(=O)[C@H](O)[C@@H](NC(=O)c4ccccc4)c4ccccc4)C(C)=C1C3(C)C)[C@]1(OC(C)=O)CO[C@@H]1C[C@@H]2O
cell viability activity [1]: -58.4% and -50% | cell viability activity [2]: -54.2% and -52.9%

COC(=O)Nc1nc2cc(C(=O)c3ccccc3)ccc2[nH]1
cell viability activity [1]: -58.1% | cell viability activity [2]: -51.4%

CN1CC[C@@H](c2c(O)cc(O)c3c(=O)cc(-c4ccccc4Cl)oc23)[C@@H]1CO
cell viability activity [1]: -90.1% | cell viability activity [2]: -82.7%

CCCCCC(O)c1cccc(OCc2ccc3ccccc3n2)c1 (stereo unspecified)
cell viability activity [1]: -71.3% | cell viability activity [2]: -64%

c1cncc(CN2CCC(n3ncc4c(N5CCOCC5)nc(-c5ccc6[nH]ccc6c5)nc43)CC2)c1
cell viability activity [1]: -74.3% | cell viability activity [2]: -75.2%

COc1cc(/C=C/C(=O)CC(=O)/C=C/c2ccc(O)c(OC)c2)ccc1O
cell viability activity [1]: -87.7% | cell viability activity [2]: -84.2%

COC(=O)C1=C(C)NC(C)=C(C(=O)OCCCN2CCC(c3ccccc3)(c3ccccc3)CC2)[C@@H]1c1cccc([N+](=O)[O-])c1
cell viability activity [1]: -65.6% | cell viability activity [2]: -91.4%

COc1cc(C(=O)NC2CCN(C)CC2)c(F)cc1Nc1ncc2c(n1)N(C1CCCC1)CC(F)(F)C(=O)N2C
cell viability activity [1]: -65.9% | cell viability activity [2]: -68.1%

CC[C@@]1(O)C(=O)OCc2c1cc1n(c2=O)Cc2cc3c([N+](=O)[O-])cccc3nc2-1
cell viability activity [1]: -93.9% | cell viability activity [2]: -95.5%

CCNCCCNCCCCNCCCNCC
cell viability activity [1]: -31% | cell viability activity [2]: -43.8%

Nc1nccc2c1ncn2[C@@H]1C=C(CO)[C@@H](O)[C@H]1O
cell viability activity [1]: -41.6% | cell viability activity [2]: -40.1%

CCNC(=O)Nc1ccc(-c2nc3c(c(N4CCOC[C@@H]4C)n2)CCN(C2COC2)C3)cc1
cell viability activity [1]: -36.7% | cell viability activity [2]: -22%

COC(=O)Nc1nc2ccc(SC(C)C)cc2[nH]1
cell viability activity [1]: -43.7% | cell viability activity [2]: -5.83%

Cc1nc(N)sc1-c1ccnc(Nc2ccc(N3CCOCC3)cc2)n1
cell viability activity [1]: -59.7% | cell viability activity [2]: -59.8%

CCc1cccc(CC)c1NC(=O)N1Cc2[nH]nc(NC(=O)c3ccc(N4CCN(C)CC4)cc3)c2C1
cell viability activity [1]: -46.8% | cell viability activity [2]: -21.2%

CC(C)(C)c1ccc(C(=O)CCCN2CCC(OC(c3ccccc3)c3ccccc3)CC2)cc1
cell viability activity [1]: -79.7% | cell viability activity [2]: -92.1%

COc1cccc(Nc2ncnn3ccc(CN4CC[C@@H](N)[C@H](O)C4)c23)c1
cell viability activity [1]: -24% | cell viability activity [2]: -31.4%

O=c1[nH]cc(F)c(=O)[nH]1
cell viability activity [1]: -32.3% | cell viability activity [2]: -14.8%

COC(=O)c1ccccc1-c1c2ccc(=N)cc-2oc2cc(N)ccc12
cell viability activity [1]: -44.3% | cell viability activity [2]: -37.4%

NC1(Cc2ccc(Cl)cc2)CCN(c2ncnc3[nH]ccc23)CC1
cell viability activity [1]: -39.2% | cell viability activity [2]: -20.8%

C=CC(=O)Nc1cc2c(Nc3ccc(F)c(Cl)c3)ncnc2cc1C#CC(C)(C)N1CCN(C)CC1
cell viability activity [1]: -94.8% | cell viability activity [2]: -86.1%

— the supplement of paper PMC9177965
